The target in the assay is NADPH oxidase 5 (Homo sapiens) (UniProt Q96PH1). The assay can be described thus: compounds shifting NOX5 Amplex Red fluorescence – cell-based, HEK293-NOX5, NOX inhibitor project, primary screen (AID 1161). Conditions: HEK293-NOX5, ionomycin, 45 min, higher = more signal.
Chain of NADPH oxidase 5 (Homo sapiens) (Q96PH1 whole entry, looked up): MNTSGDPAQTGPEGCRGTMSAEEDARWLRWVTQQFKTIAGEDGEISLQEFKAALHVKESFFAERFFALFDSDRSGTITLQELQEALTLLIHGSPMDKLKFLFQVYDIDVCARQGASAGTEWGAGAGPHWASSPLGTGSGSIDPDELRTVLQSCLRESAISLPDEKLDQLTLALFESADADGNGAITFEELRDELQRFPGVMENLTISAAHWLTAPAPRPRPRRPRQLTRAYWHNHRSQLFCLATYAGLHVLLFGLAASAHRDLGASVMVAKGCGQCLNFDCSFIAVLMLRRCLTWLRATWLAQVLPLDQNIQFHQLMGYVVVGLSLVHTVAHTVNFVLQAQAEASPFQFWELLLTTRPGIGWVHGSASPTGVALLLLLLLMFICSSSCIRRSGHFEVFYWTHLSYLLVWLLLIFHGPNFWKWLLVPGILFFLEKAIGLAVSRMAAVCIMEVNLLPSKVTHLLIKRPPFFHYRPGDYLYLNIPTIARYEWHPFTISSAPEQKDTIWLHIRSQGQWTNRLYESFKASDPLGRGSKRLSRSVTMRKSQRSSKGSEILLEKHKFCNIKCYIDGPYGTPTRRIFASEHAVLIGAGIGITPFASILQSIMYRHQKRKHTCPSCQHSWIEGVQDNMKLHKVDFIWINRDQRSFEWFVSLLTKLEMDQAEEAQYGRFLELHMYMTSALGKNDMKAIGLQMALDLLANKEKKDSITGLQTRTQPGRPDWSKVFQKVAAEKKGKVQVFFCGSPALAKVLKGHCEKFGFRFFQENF
As for `CCOC(=O)[C@H](CC(C)C)NC(=O)CCC1CC(OC(=O)NCc2ccc3c(c2)OCO3)CC2(CCCC(COC(=O)NCCOC)O2)O1` (stereo not given in full), the z-score was 0.144.

For the compound `COc1ccc(OC[C@@H](CO)OC)cc1`, the z-score is 0.133.

Turning to `COC(=O)[C@@H]1CC[C@H](C)[C@@H](c2ccc(C)cc2)N1C(=O)c1ccc(C=NOC[C@@H](O)[C@H]2O[C@@H]3OC(C)(C)O[C@@H]3[C@H]2O)cc1`, the z-score was determined as 0.417.

For the compound `CC(=O)OC[C@H]1O[C@H](CC=NO[C@@H](C)c2cn([C@H](CO)Cc3ccccc3)nn2)C=C[C@@H]1OC(C)=O`, the z-score is -1.41.

With `COC(=O)[C@H](C)NC(=O)CCC1CC(OC(=O)NCc2ccc3c(c2)OCO3)CC2(CCCC(COC(=O)NCCC(C)C)O2)O1` (stereo not given in full), the z-score came out at 0.284.

Values taken from PubChem BioAssay.
